Experimental data: PubChem BioAssay AID588342 (National Center for Advancing Translational Sciences (NCATS), 2011)
The campaign covered roughly 360,000 compounds. About 25,000 (6.9%) were called active. Another 9% or so got no clear call; they are omitted. Only a selection was taken, and actives are over-represented in it overall. Unmarked numbers belong to inactive results. Calls come from the whole dose curve; as a rule, active = well fitted inhibition curve with a large enough effect; inconclusive = small, poorly fitted or top-dose-only effect; inactive = flat fitted curve, though single readings scatter.

Each compound was assayed against Luciferin 4-monooxygenase (Photinus pyralis) (UniProt P08659) (assay: qHTS profiling assay for firefly luciferase inhibitor/activator using purifed enzyme and Km concentrations of substrates (counterscreen for miR-21 project)). Conditions: purified FLuc, luminescence inhibition; series mostly up to 57.5 µM; activity change, negative = inhibition: at the top concentration.
Luciferin 4-monooxygenase (Photinus pyralis), sequence (P08659 whole entry, looked up): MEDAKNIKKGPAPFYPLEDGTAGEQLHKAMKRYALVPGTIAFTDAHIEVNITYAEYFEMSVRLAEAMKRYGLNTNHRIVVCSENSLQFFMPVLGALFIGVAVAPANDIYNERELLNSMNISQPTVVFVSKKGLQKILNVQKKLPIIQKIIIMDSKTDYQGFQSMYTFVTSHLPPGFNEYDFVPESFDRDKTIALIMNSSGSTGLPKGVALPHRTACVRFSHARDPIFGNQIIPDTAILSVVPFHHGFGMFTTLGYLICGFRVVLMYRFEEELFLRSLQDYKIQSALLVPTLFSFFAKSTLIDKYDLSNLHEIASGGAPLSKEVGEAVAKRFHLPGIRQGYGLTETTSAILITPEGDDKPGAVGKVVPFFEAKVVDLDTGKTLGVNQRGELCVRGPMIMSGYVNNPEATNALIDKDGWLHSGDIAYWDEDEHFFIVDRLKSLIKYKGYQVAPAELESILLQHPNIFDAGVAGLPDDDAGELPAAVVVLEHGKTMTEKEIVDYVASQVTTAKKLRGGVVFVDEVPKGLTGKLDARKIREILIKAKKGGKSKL
In short: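 Purified P. pyralis luciferase (10nM final) with 10uM D-luciferin and 10uM ATP (Km levels) in 50mM Tris acetate pH 7.5, 10mM Mg acetate, 0.01% Tween-20, 0.05% BSA; qHTS 6-point titration, ~60 µM downward; luminescence read.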
Note: nearly all actives have a fitted effect of over 55% in size.
Potency is the fitted concentration of half-maximal effect.
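Throughout, for activity change, negative = inhibition: plate controls were vehicle for no effect and reference inhibitor for full effect.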

SMILES | activity change, negative = inhibition [%] | Potency
O=C(O)c1ccc(Cn2c(SCc3ccc(F)cc3)nc3ccncc32)cc1 | – | 16.9 µM (active)
O=C(N/N=C\c1ccc(Br)cc1)c1ccc(Cn2cccn2)o1 | – | 12 µM (active)
Cc1ccc(Cl)cc1N(C)C(=O)C1CCCN(c2ncnc3onc(-c4ccc(F)cc4)c23)C1 (stereo unspecified) | 2.19 | –
CCCCN(CC)CCCNC(=O)Cn1ncc2c([nH]c3ccc(C)cc32)c1=O | -6.5 | –
O=S(=O)(c1cccs1)N1CCc2ccccc2C1 | 2.65 | –
CN(CC(=O)Nc1ccc(F)c(F)c1F)C(=O)C1CC(=O)N(C2CCCC2)C1 (stereo unspecified) | 5.16 | –
CCOc1ccc(OCC(=O)OC(C)C(=O)NC2CCCCC2C)cc1 (stereo unspecified) | -0.597 | –
COc1ccc2nc(/N=C(\N)NC(=O)Nc3ccccc3)nc(C)c2c1 | – | 26.9 µM (active)
Cc1ccnc(N2CCCC(C(=O)NC3CC3)C2)n1 (stereo unspecified) | 0.897 | –
CC(CNC(=O)c1nnc(Cc2cccc(F)c2)o1)c1ccccc1 (stereo unspecified) | -1.56 | –
CSc1ncccc1C(=O)NC1CCCCCC1 | -1.16 | –
COc1ccc(OC)c(-c2noc(N3CCN(c4cc(Cl)ccc4C)CC3)n2)c1 | 2.18 | –
NS(=O)(=O)c1ccc(NC(=S)N2CCCC2)cc1 | -1.04 | –
CN(C)c1ccnc2sc(C(=O)c3ccccc3)c(N)c12 | – | 5.36 µM (active)
CC(=O)Oc1ccc2c(C)c(CC(C)O)c(=O)oc2c1 (stereo unspecified) | -1.05 | –
CC(C)OCCCNc1ncnc2c1[nH]c1ccc(F)cc12 | – | 15.1 µM (active)
CN(c1ccccc1)c1ccc(/C=c2\s/c(=C(/C#N)C(=O)C(C)(C)C)n(Cc3ccco3)c2=O)cc1 | – | 15.1 µM (active)
CN(C)CCCn1c(-c2ccc(Cl)cc2)csc1=Nc1ccccc1 | 1.01 | –
C#CCN1CC(C)/C(=N/O)CC1C (stereo unspecified) | 1.93 | –
COCCN(Cc1ccccc1)C(=O)Cc1ccc(S(=O)(=O)N2CCOCC2)s1 | -2.29 | –
Cc1ccc(-n2nc(C)c3c(C)cc(=O)n(CC(=O)Nc4ccc(C(C)C)cc4)c32)cc1 | -0.504 | –
COc1ccc(Cn2c(C(=O)O)c(CNCc3cccc(OC)c3)c3ccc(C)cc32)cc1 | 2.05 | –

SMILES | activity change, negative = inhibition [%] | Potency
Fc1ccc(-c2nn(-c3ccccc3Cl)c3c2cnc2ccccc23)cc1 | -4.79 | –
CCC(=O)N1CCc2cc(Br)cc(S(=O)(=O)CCC(=O)NCc3ccccc3OC)c21 | -9.49 | –
Fc1ccc(CN2CCc3nc(Nc4ccccc4)ncc3C2)cc1F | -10.5 | –
Cc1ccc(C(=O)c2c(NC(=O)c3ccncc3)sc3c2CCCC3)cc1 | 3.4 | –
CCc1nnc(NC(=O)c2cc(S(=O)(=O)N3CCCCC3)ccc2C)s1 | 3.35 | –
O=C(Nc1ccc(Br)cc1)c1ccc(Br)c(S(=O)(=O)NCc2ccccc2)c1 | -6.22 | –
O=C(N/N=C/c1c[nH]c2ccccc12)c1ccccc1O | – | 6.01 µM (active)
Cc1c(C(C)CCCO)oc(=O)c2c1Oc1c(C)c(C(C)C[C@@H](C)O)oc(=O)c1C2 (stereo partly specified) | 2.46 | –
CCOC(=O)c1sc(NC(=O)CSc2ncccn2)c(C#N)c1C | 2.76 | –
Cc1cnc(C(=O)OCC(=O)N2CCc3ccccc32)cn1 | -1.84 | –
O=C(CSc1nc2c(c(=O)[nH]1)CN(Cc1ccc3c(c1)OCO3)CC2)Nc1cc(F)ccc1F | -4.96 | –
Cc1ccc(-n2c3nc(=O)[nH]c(=O)c-3cc3c(Cl)cccc32)cc1 | -3.15 | –
O=C1CC(NNc2ccccc2)C(=O)N1c1cccc(Cl)c1 (stereo unspecified) | -17.8 | –
Oc1cccc(/C=N/Nc2ccc(Cl)nn2)c1O | – | 8.49 µM (active)
Cc1ccc(CCNC(=O)Cn2c(-c3cccs3)cc3cc(F)ccc32)cc1 | -1.98 | –
COc1ccc(CNC(=O)c2ccc3c(c2)nc2n3CCOC2)c(OC)c1 | -9.19 | –
Cc1ccc(C)c(NC(=O)Cn2ccn(-c3ccc(F)cc3)c(=O)c2=O)c1 | 4.99 | –
O=C(NCc1ccccn1)c1cc2ccccc2oc1=O | – | 13.5 µM (active)
Nc1c(C(=O)O)cnn1-c1ccccc1 | -3.2 | –
O=C(/C=C/c1cccs1)c1cc(Cl)ccc1OC(=O)N1CCOCC1 | -0.486 | –
Cc1ccc(-c2cc(-c3coc4ccccc4c3=O)c3c(n2)-c2cc(Cl)ccc2OC3)cc1 | -1 | –
C=CC(=O)OCCOCCOCCOCCOC(=O)C=C | 3.63 | –

SMILES | activity change, negative = inhibition [%] | Potency
O=C(Cn1c(=O)sc2ccccc21)Nc1nc2c(s1)CCCC2 | -4.24 | –
CC(C)Nc1nnc(SCC(=O)c2c[nH]c3ccccc23)s1 | -11.3 | –
Cc1nnc(N(Cc2ccco2)C(=O)c2ccno2)s1 | -14.6 | –
O=C(NCCCN1CCOCC1)c1cc(-c2ccccc2F)no1 | -19.8 | –
Cc1ccc(S(=O)(=O)N2CCc3cc(C(=O)Nc4ccc(Cl)cc4C)ccc32)cc1 | -0.133 | –
CC(C)(C)c1ccc(S(=O)(=O)N2CCN(C(=O)c3cc(-c4ccc(Br)cc4)n[nH]3)CC2)cc1 | 0.458 | –
C=CCn1c(SCC(=O)Nc2ccc(NC(C)=O)cc2)nc2sc(C)c(C)c2c1=O | 4.96 | –
NC(=O)c1c(NC(=O)c2ccccc2)sc2c1CCCC2 | – | 0.675 µM (active)
Cc1ccccc1C(=O)NC(=S)Nc1ccc(N2CCN(C(=O)c3ccccc3)CC2)cc1 | 2.99 | –
COC(=O)N/N=C/c1ccc(/C=N/NC(=O)OC)cc1 | -3.29 | –
Cc1ccc(-c2nc3ccccc3[nH]2)cc1N | – | 2.39 µM (active)
CSc1ccccc1NC(=O)c1cc(Cl)sc1Cl | -13.3 | –
CC(C)N1CCC(NC(=O)Nc2ccccc2)CC1 | 0.545 | –
COc1ccc(S(=O)(=O)n2nc(C)c(S(=O)(=O)N3CCCCCC3)c2C)cc1 | 4.77 | –
Cc1ccccc1NC(=O)c1cc(S(=O)(=O)Nc2cccc(C(=O)O)c2)ccc1Cl | -5.3 | –
CC1(C)CC(=O)C=C(c2ccc(Cl)c(C(F)(F)F)c2)C1 | -1.98 | –
COc1cc(C2C(C(=O)c3sc(C)nc3C)=C(O)C(=O)N2CCN(C)C)cc(OC)c1OC (stereo unspecified) | -2.01 | –
NC(=O)NC(CC(=O)NNC(=O)c1ccccn1)c1ccc(Cl)cc1 (stereo unspecified) | -1.76 | –
O=C(NCCc1ccccn1)c1cc(-c2ccc(Cl)cc2)nc2ccccc12 | – | 16.9 µM (active)
O=C(OCc1nnc(-c2ccccc2)o1)c1cc(=O)[nH]c2ccccc12 | 4.33 | –
Cc1ccc(-c2nnc(Nc3cccc(Br)c3)c3ccccc23)cc1S(=O)(=O)NCC1CCCO1 (stereo unspecified) | -10.7 | –
CCCCC(=O)OC1=CN(Cc2ccccc2)S(=O)(=O)c2ccccc21 | 5.5 | –
